Results published in PubChem BioAssay (Tox21).
Values joined by “and” are separate entries in the source; they are usually repeats but may differ in a detail not shown here. Equal values may be shown once. Results filed as inconclusive are left out. A call without a number means that no potency is given here. Active and inactive are the calls of the source. The call rests on the fitted dose curve; in most records, active means well fitted inhibition curve with a large enough effect in the repeat runs; inconclusive means weak or mixed curves, or effect the other way; inactive means no such curve, though single readings can be large or run the other way.

Test: qHTS assay to identify small molecule antagonists of the retinoic acid receptor (RAR) signaling pathway (AID 1159552; further: nearly all actives have a fitted effect of over 50% in size)
Settings: C3RL4 RARE luciferase reporter, retinol-stimulated, 6 h; series mostly up to 92.4 µM
Excerpt: National Center for Advancing Translational Sciences [NCATS]
NIH Chemical Genomics Center [NCGC]
U.S. Environmental Protection Agency [EPA]
National Institutes of Environmental Health Sciences [NIEHS]
National Toxicology Program [NTP]
U.S. Food and Drug Administration [FDA]
All-trans Retinoic acid (atRA) is the potent natural metabolite of retinol and plays an important role in normal embryonic development and maintenance of cellular phenotype in adult animals. atRA is the activating ligand for the retinoic acid receptors (RARs) which form heterodimers with retinoid X receptors (RXRs) on the retinoic acid response element (RARE). Through activation of the RAR/RXRs nuclear receptors, atRA regulates the transcription of a large number of protein-coding genes and regulatory RNAs. Intracellular levels of atRA are controlled by the retinol signaling pathway (RSP) that regulates the biosynthesis and catabolism of atRA to maintain physiological levels. Chemicals that interfere with the RSP can cause abnormal intracellular levels of atRA and therefore are potential developmental toxicants. To assess compounds for the potential adverse effect on embryonic development through interfering with retinol signaling, a cell-based RARE luciferase reporter gene assay was used. C3RL4 cell line (OARSA/CFSAN/FDA, Laurel, MD) was used to screen Tox21 10K compound library for identifying inhibitors of the RSP.
Tox21 Assay Protocol Summary:
C3RL4 cells were seeded at 1,000/well in 4 uL of assay medium into white solid 1,536-well tissue culture plates (Greiner Bio-One North America Inc. Monroe, NC) using a Multidrop Combi (Thermo Scientific, Waltham, MA) dispenser. After incubation at 37 C and 5% CO2 for an overnight, 23 nL of compounds dissolved in DMSO, positive control or DMSO only were transferred by a Pintool station (Kalypsys, San Diego, CA). One ul of 1 uM (final concentration) of Retinol was added right after the compound addition by using a Flying Reagent Dispenser (FRD) (Aurora Discovery, San Diego, CA). After 6 hr incubation at 37 C and 5% CO2, 5 uL of Amplite Luciferase reagent (AAT Bioquest Inc. Sunnyvale, CA) was added to each assay plate using an FRD. Luminescence was quantified on a ViewLux plate reader (PerkinElmer, Waltham, MA) after 30 min incubation at room temperature.
Potency means the concentration at half of the fitted maximal effect.

Compound	Potency
CCCCCCCCCCCCOC(=O)c1cc(O)c(O)c(O)c1	inactive
CCCCCCCC/C=C\CCCCCCCC(=O)NCc1ccc(O)c(OC)c1	inactive
c1ccc(Sc2ccccc2)cc1	inactive
C[Si](C)O[Si](C)C	inactive
CCOC(=O)C1=C(C)NC(C)=C(C(=O)OCC)C1c1ccccc1/C=C/C(=O)OC(C)(C)C	29.8 µM (active)
CCCCCCCCCCCCN(CCO)CCO	54.3 µM (active)
O=C1NC2CCCCN2C12CCN(CCCN1c3ccccc3CCc3ccc(Cl)cc31)CC2 (stereo not given)	29.8 µM (active)
C[Si](C)(C)Cl	inactive
Clc1cc(Cl)c(-c2c(Cl)c(Cl)cc(Cl)c2Cl)cc1Cl	inactive
C=CC(C)(CCC=C(C)C)OC(=O)/C=C/c1ccccc1 (stereo not given)	inactive
CCCCCCOc1ccc(O)cc1	inactive
Clc1nc2ccccc2s1	inactive
COC(=O)CC(C)CCC=C(C)C (stereo not given)	inactive
COC(=O)[C@]1(C)CCC[C@@]2(C)[C@H]1CC=C1C=C(C(C)C)CC[C@@H]12	inactive
CCOC(=O)N1CCC(=C2c3ccc(Cl)cc3CCc3cccnc32)CC1	inactive
CC(C)c1ccccc1N	inactive
O=C1NCCN1CCN1CCC(c2cn(-c3ccc(F)cc3)c3ccc(Cl)cc23)CC1	26.6 µM (active)
O=C(NO)c1ccccc1	inactive
CC=O	25.5 µM (active)
CC[N+](CC)(CC)Cc1ccccc1	inactive

Compound	Potency
CO[C@H]1C=CO[C@@]2(C)Oc3c(C)c(O)c4c(O)c(cc(O)c4c3C2=O)NC(=O)/C(C)=C\C=C/[C@H](C)[C@H](O)[C@@H](C)[C@@H](O)[C@@H](C)[C@H](OC(C)=O)[C@@H]1C	inactive
CCOCOCC	inactive
O=C(O)CC(=O)O	inactive
CCCCCCCCCCCCCCCC	inactive
Cc1cc(C)c(C=O)c(C)c1	inactive
CC(C)c1ccc(O)c(C(C)C)c1	inactive
O[C@@H](c1cc(C(F)(F)F)nc2c(C(F)(F)F)cccc12)[C@H]1CCCCN1	23.7 µM (active)
CC1=CCC(=O)O1	inactive
Cc1cnccn1	inactive
CCCCC(CC)COC(=O)c1ccc(O)cc1 (stereo not given)	inactive
CCCCCCCC(OC)OC	inactive
CC(COC(=O)c1ccccc1)OC(=O)c1ccccc1 (stereo not given)	inactive
CSc1c(Cl)c(Cl)c(Cl)c(Cl)c1Cl	inactive
Cn1cnc2ncnc(N)c21	inactive
CC(C)c1cccc(C(C)C)c1N1C(=O)c2ccc(O)cc2C1=O	24.3 µM (active)
Nc1ccc2cc3ccc(N)cc3nc2c1	4.33 µM (active) and 16.8 µM (active)
CC(C)(C)c1n[nH]c(=O)n(N)c1=O	inactive
Cc1cncc(C)c1	inactive
ClC/C=C\CCl	inactive
CCOC(=O)CC(C)O (stereo not given)	inactive
